These results are taken from PubChem BioAssay (NCI).

About 83,000 compounds went through this panel and 20% of them were active in at least one assay; those are over-represented in the sample as a whole.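 Testing used 96-well plates and a 48-hour single-concentration exposure. Example: -40 means 40% of the starting cells died.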 Active and inactive are the calls of the source.

In this experiment the test system is EKVX NSCLC. Put plainly: NCI-60 one-dose screen, 48 h (100 = growth as untreated, 0 = no growth, -100 = all killed). The settings on record: 10 µM unless noted. As for the experimental part: Growth inhibition of the EKVX human Non-Small Cell Lung tumor cell line is measured as a screen for anti-cancer activity. Cells are grown in 96 well plates and exposed to the test compound for 48 hours. Compounds are tested at a single concentration, which is 10^-5 M for most compounds. The reported endpoint is percent growth (GI% or GIPRCNT), where numbers from 0 - 100% represent growth inhibition, and numbers from -100% - 0 represent cell death. For example, a value of 40 represents 60% growth inhibition. A value of 0 means no net growth occurred over the course of the experiment. A value of -40 indicates 40% of cells at the beginning of the experiment died by the end of the experiment. A value of -100 means all cells are dead at the end of the experiment.
NCI-60 Human Tumor Cell Lines Screen was performed using the standard one-dose NCI protocol, which is described in more detail at https://dtp.cancer.gov/discovery_development/nci-60/default.htm.
Compounds with GIPRCNT values below 10 were considered active. Activity score was based on GIPRCNT using the following formula: […]
Score is 0 for GIPRCNT values of 100 or above, 50 for GIPRCNT values of 0, and 100 for GIPRCNT values of -100.
Turning to `CCOC(=O)Cn1c(=O)c2c(c3ccccc3n2C)n2nnc(-c3ccccc3)c12`, the growth was 95.1% (inactive).

For `O=c1c2cccc(Cl)c2sc2c(NCCCNCCO)nc3ccccc3c12`, the growth was 53.9% (inactive).

As for `Cc1ccc(C(C)C)cc1C(=O)C[n+]1ccccc1`, the growth is 99.7% (inactive).

Consider `COc1ccc2[nH]c(-c3ccccc3)c(/C=C(\C#N)S(=O)(=O)c3ccccc3)c2c1`, for which the growth is 56.7% (inactive).

Turning to `O=C(Cc1ccc2c(c1)OCCO2)Nc1nc2ccc(F)cc2s1`, the growth is 93.8% (inactive).

For `O=C(Oc1cccc2ccccc12)Oc1cccc2ccccc12`, the growth was 88.3% (inactive).

In the case of `Cc1nn(-c2ccccc2)c(-n2ccnc2)c1/C=N/Nc1nc(-c2ccc(Cl)c(Cl)c2)cs1`, the growth is 30.8% (inactive).

Take `COc1cccc2c(=O)c3c(sc12)c(NCCCN)nc1ccccc13`: the growth was 63.6% (inactive).

For the molecule `COc1ccc2c(c1)c(-c1ccc(-c3cn(C)c4ccc(OC)cc34)o1)cn2C`, the growth was 46.1% (inactive).

As to `c1ccc(Nc2cc(-c3cccnc3)[nH]n2)cc1`, the growth was 98.1% (inactive).

Regarding `CCCCCCCCCCCCCCCCCCOc1ccc(CC(=O)OCC[N+](C)(C)C)cc1`, the growth was 101% (inactive).

For `C[C@]12CC[C@@H]3c4cc(OC(F)F)c(OS(N)(=O)=O)cc4CC[C@H]3[C@@H]1CC[C@@H]2OS(N)(=O)=O`, the growth is 19% (inactive).

As to `NC1=C(c2nn[nH]n2)C(c2ccccc2Cl)c2ccc3ccccc3c2O1` (stereo not given), the growth is 90.7% (inactive).

Turning to `Nc1nn(C(=O)Nc2ccc(Cc3ccccc3)cc2)c2ccc(Cl)cc12`, the growth is 70% (inactive).

For `O=c1ccn(Cc2cn(-c3c4ccccc4nc4ccccc34)nn2)c(=O)[nH]1`, the growth was 103% (inactive).

As for `c1ccc2cc(C[n+]3ccn(CCCCCCCCCCCCn4cc[n+](Cc5ccc6ccccc6c5)c4)c3)ccc2c1`, the growth is -62.6% (active).

For the molecule `Cc1nn(-c2ccccc2)c(-n2ccnc2)c1/C=N/Nc1nc(-c2ccc(F)cc2)cs1`, the growth is 49.5% (inactive).

As for `CCOC(=O)C1=C(N)Oc2c(sc3c(CC)cccc23)C1c1ccc(F)cc1` (stereo not given), the growth was 64.1% (inactive).

Consider `CCCCn1c(-c2ccc(-c3nc(-c4ccc(Cl)cc4)no3)cc2)nc(-c2ccccc2)c1-c1ccccc1`, for which the growth was -93.7% (active).

Consider `CSc1ccc2c(c1)c(CCN)c(C)n2Cc1ccc(Cl)c(Cl)c1`, for which the growth was -86.7% (active).

Consider `O=C(/C=C/c1sc(Cl)nc1Cl)c1ccc(Br)cc1`, for which the growth is 96.5% (inactive).

`COc1ccc(CN2c3ccccc3Sc3ccccc32)c(F)c1`: the growth was 51% (inactive).

As to `COc1cc(/C=C2\C(=O)Nc3ccc(Br)cc32)cc(OC)c1OC`, the growth is 72.2% (inactive).

`Cc1oc2nc[nH]c(=O)c2c1C(=O)/C=C/c1ccc(Br)cc1`: the growth was 19.7% (inactive).

With `COc1ccc2c(c1)C(C)Cc1c(ncnc1-n1c(C)nc3ccccc31)N2C` (stereo not given), the growth was 43.4% (inactive).

Take `Oc1ccc(Cl)cc1Cc1cc(Cl)cc(Cl)c1O`: the growth is 35.6% (inactive).

In the case of `COc1ccc(-c2nc(NN)c3c(C)nn(-c4ccc(F)cc4)c3n2)cc1`, the growth is 59.4% (inactive).

As to `O=C(CCOCCNC(=O)COc1ccc2c(c1)OCC(c1ccc(F)cc1)C2=O)NCCCC(O)(P(=O)(O)O)P(=O)(O)O` (stereo not given), the growth was 94.5% (inactive).

Turning to `Nc1nc(Cl)cc(=O)n1Cc1ccccc1`, the growth was 94.1% (inactive).

`Cc1cc(=O)oc2cc(OC(=O)CN3CCN(C)CC3)ccc12`: the growth was 92.5% (inactive).

Consider `COc1ccc(S(=O)(=O)n2c3ccccc3n3ncc(-c4nnc(C)o4)c23)cc1`, for which the growth is 31.7% (inactive).

Consider `COc1cc(CNS(=O)(=O)c2ccc(C)cc2)ccc1OCc1cn(-c2ccccc2)nn1`, for which the growth is 87.6% (inactive).

Regarding `O=C(O)c1cn(C2CC2)c2cc(N3CCN(C(=O)Nc4nc(-c5ccccc5)cs4)CC3)c(F)cc2c1=O`, the growth was 37.5% (inactive).

In the case of `NCCCNc1nc2ccccc2c2c(=O)c3cc(F)cc(Cl)c3sc12`, the growth was 91.9% (inactive).

As for `c1ccc(OCc2nnc(-c3ccc(Oc4ccccc4)cc3)o2)cc1`, the growth was 96.6% (inactive).

For the molecule `Cc1ccc2nc(NC(=O)CSc3nc(Cl)c(C#N)c(-c4ccccc4)n3)sc2c1`, the growth is 102% (inactive).

For the molecule `O=c1cc(SCc2ccccc2)nc[nH]1`, the growth was 94.9% (inactive).

Regarding `COc1ccc2nc(NCCCNCCO)c3sc4ccc(F)cc4c(=O)c3c2c1`, the growth is 61.1% (inactive).

Regarding `COc1ccc(C(=O)n2nc(-c3ccccc3)nc2N)cc1OC`, the growth was 88.2% (inactive).

`COc1cccc(-c2nc(-c3ccc(NC(=O)OC(C)C)cc3)[nH]c2-c2ccnc(Br)c2)c1`: the growth was 27.6% (inactive).
